Source: PubChem (several laboratories)
m-calpain inh – inhibitors of pig calpain II | purified calpain II, fluorogenic peptide substrate, 30 min | inhibition, % at 16 µM | actives 0.37% (n = 220,000) | AID 1236;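 active means inhibition above about 50%, limit read from the data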
Cl transport mod – modulators of human KCC2 chloride dependent transport | B-score of Tl+ flux slope (higher = more flux/activation; lower = inhibition) at 10 µM | KCC2 cells, thallium flux FluoZin-2 fluorescence | actives 2.2% (n = 190,000) | Q9H2X9;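 active means thallium flux slope and its plate-corrected score both differing from the plate sample mean at a set confidence after two filtering rounds, in either direction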;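 further: slope of fluorescence scaled to starting intensity during 10 to 20 s after thallium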
Target sequence (Q9H2X9 whole entry, looked up): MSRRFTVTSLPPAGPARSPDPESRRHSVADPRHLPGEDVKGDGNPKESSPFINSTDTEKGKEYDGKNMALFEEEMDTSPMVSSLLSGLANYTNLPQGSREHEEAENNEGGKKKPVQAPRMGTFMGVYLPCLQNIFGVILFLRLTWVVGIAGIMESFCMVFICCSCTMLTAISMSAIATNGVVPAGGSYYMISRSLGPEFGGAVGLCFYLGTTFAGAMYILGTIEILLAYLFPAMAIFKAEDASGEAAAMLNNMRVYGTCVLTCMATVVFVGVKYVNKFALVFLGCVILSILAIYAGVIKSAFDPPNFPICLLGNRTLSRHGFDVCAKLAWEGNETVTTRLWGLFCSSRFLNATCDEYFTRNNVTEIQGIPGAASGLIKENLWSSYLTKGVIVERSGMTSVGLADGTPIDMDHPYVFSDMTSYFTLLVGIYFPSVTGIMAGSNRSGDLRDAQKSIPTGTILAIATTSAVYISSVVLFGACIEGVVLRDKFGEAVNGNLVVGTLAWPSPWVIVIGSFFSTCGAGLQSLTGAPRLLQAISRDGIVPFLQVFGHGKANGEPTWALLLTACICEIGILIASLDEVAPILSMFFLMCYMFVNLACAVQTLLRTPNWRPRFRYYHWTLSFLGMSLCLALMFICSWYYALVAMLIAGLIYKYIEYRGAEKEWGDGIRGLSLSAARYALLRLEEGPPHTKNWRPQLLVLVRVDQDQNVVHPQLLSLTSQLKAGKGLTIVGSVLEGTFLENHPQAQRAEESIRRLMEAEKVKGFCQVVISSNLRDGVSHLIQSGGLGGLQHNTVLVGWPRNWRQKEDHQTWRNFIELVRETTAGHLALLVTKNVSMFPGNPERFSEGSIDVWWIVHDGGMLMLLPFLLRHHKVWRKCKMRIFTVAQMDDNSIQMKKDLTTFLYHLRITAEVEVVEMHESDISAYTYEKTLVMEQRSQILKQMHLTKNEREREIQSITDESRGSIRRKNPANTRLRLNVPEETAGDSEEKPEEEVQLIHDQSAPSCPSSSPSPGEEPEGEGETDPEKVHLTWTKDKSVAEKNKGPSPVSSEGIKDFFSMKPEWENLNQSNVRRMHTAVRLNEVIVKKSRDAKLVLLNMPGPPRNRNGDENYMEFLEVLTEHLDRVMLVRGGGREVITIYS
ROMK mod – human ROMK K+ channel modulation, primary screen; B-score at 10 µM; Tet-inducible ROMK, thallium flux fluorescence; actives lie on both sides; actives 2% (n = 130,000); AID 1918; P48048;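 active means signal ratio slope over the read window, or its plate-corrected B-score, at least 3 SD from the plate mean, either direction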;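 further: B-score of the F/F0 ratio slope over 7 to 12 s after thallium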
WT yeast gro inh – growth inhibition of WT yeast, mitochondrial fusion screen. mitochondrial fusion phenotypic screen, WT strain. inhibition, % at 10 µM. actives 2.1% (n = 190,000); in the data active means inhibition above about 58%; tested in S. cerevisiae
L major viab – Leishmania major promastigote growth inhibition; Leishmania major promastigotes, resazurin fluorescence viability; inhibition, % at 10 µM; actives 9% (n = 200,000); AID 1063; in the data active means inhibition above about 50%;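 further: promastigotes grown with compound for 44 hours at 28 °C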
KCC2 secondary – KCC2 (human) modulation, secondary assay; shares compounds with Cl transport mod; normalised thallium flux (F/F0 slope) at 10 µM; AID 1713; HEK293-KCC2, thallium flux, FluoZin2 fluorescence; hits give high values; actives 15% (n = 3,700);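 active means thallium flux slope above the same plate's solvent-only control mean plus 3 SD; inconclusive means the two replicate wells disagree; inactive means no significant difference from solvent-only control wells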
KCC2 bumet counter – thallium flux persisting under bumetanide in KCC2 cells, counter-screen secondary assay; actives 49% (n = 3,700); normalized thallium flux at 10 µM; HEK293-KCC2 + bumetanide/ouabain, thallium flux FluoZin2; hits give high values; shares compounds with Cl transport mod; AID 1714;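 active means thallium entry rate above the same plate's blocked-transporter control wells by more than 3 SD; inconclusive means the two repeat wells disagree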;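 further: raw slope of fluorescence over initial fluorescence between 10 and 20 s after thallium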
KCC2 sec2 – confirmation of human KCC2 transport modulators | shares compounds with Cl transport mod | actives 23% (n = 3,700) | AID 1715 | normalized thallium flux at 10 µM | HEK293-KCC2, thallium flux FluoZin2 fluorescence; actives lie on both sides; F/F0 rise rate, 10–20 s post-thallium;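 active means thallium flux slope more than 3 SD above or below the plate's solvent-only control mean, mostly below; inconclusive means the two repeat wells disagreed; inactive means no significant shift from solvent-only controls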;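 further: raw slope with 0.1% DMSO as baseline and bumetanide as block control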
HEK293 Tl flux – counter-screen for KCC2 modulators: effect in parental HEK293 cells; shares compounds with Cl transport mod; thallium flux FluoZin2, ouabain; baseline-ratio fluorescence slope, 10–20 s after thallium; thallium flux rate (normalised fluorescence) at 10 µM; actives 46% (n = 3,700); AID 1716;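 active means thallium flux rate significantly above the same plate's solvent-only control wells, beyond their mean plus 3 SD; inconclusive means the two replicate wells gave conflicting results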
KCC2 ouabain – KCC2 (human) modulation, ouabain retest; raw Tl+ flux slope (below DMSO = inhibition, above = activation) at 10 µM; HEK293-KCC2, thallium flux FluoZin2 fluorescence; bidirectional: low = inhibitor, high = activator; actives 48% (n = 3,700); shares compounds with Cl transport mod;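 active means thallium flux slope beyond 3 SD from same-plate DMSO control mean in most replicates, usually higher, sometimes lower; inconclusive means repeat tests gave conflicting results; inactive means no significant difference from controls in most replicates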;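 further: slope of initial-normalized fluorescence between seconds 10 and 20 after thallium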
HEK counter2 – parental HEK flux effect, counter-screen 2 | shares compounds with Cl transport mod | HEK293 parental, thallium flux FluoZin-2 fluorescence slope | thallium flux slope at 10 µM | actives 33% (n = 3,700) | AID 1718;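 active means thallium flux slope above the same plate's solvent-control mean plus 3 SD in both duplicate wells; inconclusive means duplicate wells that disagreed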;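 further: run without ouabain in cells lacking the KCC2 cotransporter; slope of fluorescence scaled to its starting value between 10 and 20 s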
* hit, by the source's call; ? = inconclusive; · = no result given. Most compounds without a hit are left out; they make up all but 12% or so of the library.

SMILES	m-calpain inh	Cl transport mod	ROMK mod	WT yeast gro inh	L major viab	KCC2 secondary	KCC2 bumet counter	KCC2 sec2	HEK293 Tl flux	KCC2 ouabain	HEK counter2
NC(=O)C1=C[C@H](C2CCCCC2)C[C@H](OCc2ccc(CO)cc2)O1	-3	0.45	·	0	-5	·	·	·	·	·	·
O=C(Nc1nnc(-c2ccc3c(c2)CCCC3)o1)c1ccc(Cl)cc1Cl	-30	·	·	75	-3	·	·	·	·	·	·
CCCn1c(/C=C/c2ccco2)nc2ccccc21	-85	-0.46	·	9	44	·	·	·	·	·	·
COc1ccc(NS(=O)(=O)c2csc(C(=O)Nc3ccccc3)c2)cc1	-13	0.28	-0.043	0	1	·	·	·	·	·	·
CNC(=S)N/N=C(\C)c1cccc(C(F)(F)F)c1	12	4.2*	-0.38	2	-3	?	0.033*	0.036	0.013*	?	0.012*
O=C(/C=C/c1cccs1)NC(=S)Nc1ccc(S(=O)(=O)Nc2ccccc2C(F)(F)F)cc1	-15	-0.57	·	·	·	·	·	·	·	·	·
O=c1c2cc(Cl)ccc2[nH]c(=S)n1Cc1ccccn1	2	9.9*	·	-2	-7	0.0073	0.067*	0.047*	0.036*	0.054*	0.034*
O=C(c1ccc(N2CCN(C3CC(=O)N(c4ccc(F)cc4)C3=O)CC2)cc1)c1cccnc1 (configuration not stated)	19	·	·	-9	2	·	·	·	·	·	·
O=C(/C=C/c1cc([N+](=O)[O-])ccc1OC(F)F)Nc1cccc(OC(F)F)c1	-16	0.098	·	2	-5	·	·	·	·	·	·
N#C/C(=C(/O)c1cccc(F)c1)c1nc2ccccc2s1	35	-3*	·	·	·	0.0089	0.006	?	0.0077	0.016*	0.011
O=C(NCCO)/C(=C/c1ccc(Br)cc1)NC(=O)c1cccs1	-2	·	·	-3	-6	0.0084	0.0068	0.03	0.0067	0.02	0.0098
CCc1cccc(CC)c1NC(=O)c1ccccc1CCc1ccccc1	-3	-0.052	·	-1	24	·	·	·	·	·	·
CC(C)NC(=S)N/N=C/c1cccnc1	2	0.0043	-0.93	·	·	·	·	·	·	·	·
CCCc1c(-c2ccc(O)cc2)nn(-c2ccc(O)cc2)c1-c1ccc(O)cc1	9	-2.5*	·	·	·	0.0072	0.0046	0.033	?	0.019	0.01
COc1ccc(Nc2cc(C)nc3ccccc23)cc1	13	1.3	-1.9	-8	86*	0.0098	0.008*	0.03	0.0073	0.021	0.011
CCCN1C(=O)c2cc(C(=O)NCCc3cccc(C)c3)ccc2C1O (configuration not stated)	15	-0.042	·	-2	-4	·	·	·	·	·	·
CNC(=O)c1cc(Nc2nnc(-c3ccc(O)cc3)c3ccccc23)ccc1OC	-17	-0.34	-0.91	-3	-2	·	·	·	·	·	·
CCCN(CCC)C(=O)Cn1c(=O)c2sccc2n2c(=S)sc(-c3ccccc3)c12	18	-0.34	·	-8	-7	·	·	·	·	·	·
N#Cc1nc(Cc2cccc3ccccc23)oc1NCc1ccco1	7	·	-0.45	-2	10	?	0.0049	?	?	0.014*	0.011
CCOc1ccc2nc(NC(=S)N(C)C)sc2c1	16	·	-0.45	55	80*	0.018*	0.13*	0.033	0.047*	0.057*	0.02*
O=C(Cn1cnc2c(nnn2Cc2ccccc2)c1=O)N1CCN(c2ccccc2)CC1	-4	-4.5*	·	-3	41	0.0065	0.0065	0.032	0.0086	0.014*	0.011
